Experimental data taken from PubChem BioAssay AID2073 (Sanford-Burnham Center for Chemical Genomics, 2009).
In all, about 290,000 compounds went through this assay and about 570 (0.2%) were called active. Another 1% or so got no clear call; they are omitted. Rule as the data show it: active = inhibition mostly above about 51% (no sharp cut-off); inconclusive = no clear call, values can overlap the other calls; inactive = mostly below about 53%. This excerpt belongs to a sample that is enriched for actives.

Molecular target: Voltage-dependent N-type calcium channel subunit alpha-1B (Homo sapiens) (UniProt Q00975)
Assay: inhibitors of Mint1-CaV2.2 protein interaction, biochemical, HTRF (AID 2073)
Settings: at 20 µM, stronger effect = higher value
[1] = measured here: average of repeat tests

Chain of Voltage-dependent N-type calcium channel subunit alpha-1B (Homo sapiens) (Q00975 whole entry, looked up): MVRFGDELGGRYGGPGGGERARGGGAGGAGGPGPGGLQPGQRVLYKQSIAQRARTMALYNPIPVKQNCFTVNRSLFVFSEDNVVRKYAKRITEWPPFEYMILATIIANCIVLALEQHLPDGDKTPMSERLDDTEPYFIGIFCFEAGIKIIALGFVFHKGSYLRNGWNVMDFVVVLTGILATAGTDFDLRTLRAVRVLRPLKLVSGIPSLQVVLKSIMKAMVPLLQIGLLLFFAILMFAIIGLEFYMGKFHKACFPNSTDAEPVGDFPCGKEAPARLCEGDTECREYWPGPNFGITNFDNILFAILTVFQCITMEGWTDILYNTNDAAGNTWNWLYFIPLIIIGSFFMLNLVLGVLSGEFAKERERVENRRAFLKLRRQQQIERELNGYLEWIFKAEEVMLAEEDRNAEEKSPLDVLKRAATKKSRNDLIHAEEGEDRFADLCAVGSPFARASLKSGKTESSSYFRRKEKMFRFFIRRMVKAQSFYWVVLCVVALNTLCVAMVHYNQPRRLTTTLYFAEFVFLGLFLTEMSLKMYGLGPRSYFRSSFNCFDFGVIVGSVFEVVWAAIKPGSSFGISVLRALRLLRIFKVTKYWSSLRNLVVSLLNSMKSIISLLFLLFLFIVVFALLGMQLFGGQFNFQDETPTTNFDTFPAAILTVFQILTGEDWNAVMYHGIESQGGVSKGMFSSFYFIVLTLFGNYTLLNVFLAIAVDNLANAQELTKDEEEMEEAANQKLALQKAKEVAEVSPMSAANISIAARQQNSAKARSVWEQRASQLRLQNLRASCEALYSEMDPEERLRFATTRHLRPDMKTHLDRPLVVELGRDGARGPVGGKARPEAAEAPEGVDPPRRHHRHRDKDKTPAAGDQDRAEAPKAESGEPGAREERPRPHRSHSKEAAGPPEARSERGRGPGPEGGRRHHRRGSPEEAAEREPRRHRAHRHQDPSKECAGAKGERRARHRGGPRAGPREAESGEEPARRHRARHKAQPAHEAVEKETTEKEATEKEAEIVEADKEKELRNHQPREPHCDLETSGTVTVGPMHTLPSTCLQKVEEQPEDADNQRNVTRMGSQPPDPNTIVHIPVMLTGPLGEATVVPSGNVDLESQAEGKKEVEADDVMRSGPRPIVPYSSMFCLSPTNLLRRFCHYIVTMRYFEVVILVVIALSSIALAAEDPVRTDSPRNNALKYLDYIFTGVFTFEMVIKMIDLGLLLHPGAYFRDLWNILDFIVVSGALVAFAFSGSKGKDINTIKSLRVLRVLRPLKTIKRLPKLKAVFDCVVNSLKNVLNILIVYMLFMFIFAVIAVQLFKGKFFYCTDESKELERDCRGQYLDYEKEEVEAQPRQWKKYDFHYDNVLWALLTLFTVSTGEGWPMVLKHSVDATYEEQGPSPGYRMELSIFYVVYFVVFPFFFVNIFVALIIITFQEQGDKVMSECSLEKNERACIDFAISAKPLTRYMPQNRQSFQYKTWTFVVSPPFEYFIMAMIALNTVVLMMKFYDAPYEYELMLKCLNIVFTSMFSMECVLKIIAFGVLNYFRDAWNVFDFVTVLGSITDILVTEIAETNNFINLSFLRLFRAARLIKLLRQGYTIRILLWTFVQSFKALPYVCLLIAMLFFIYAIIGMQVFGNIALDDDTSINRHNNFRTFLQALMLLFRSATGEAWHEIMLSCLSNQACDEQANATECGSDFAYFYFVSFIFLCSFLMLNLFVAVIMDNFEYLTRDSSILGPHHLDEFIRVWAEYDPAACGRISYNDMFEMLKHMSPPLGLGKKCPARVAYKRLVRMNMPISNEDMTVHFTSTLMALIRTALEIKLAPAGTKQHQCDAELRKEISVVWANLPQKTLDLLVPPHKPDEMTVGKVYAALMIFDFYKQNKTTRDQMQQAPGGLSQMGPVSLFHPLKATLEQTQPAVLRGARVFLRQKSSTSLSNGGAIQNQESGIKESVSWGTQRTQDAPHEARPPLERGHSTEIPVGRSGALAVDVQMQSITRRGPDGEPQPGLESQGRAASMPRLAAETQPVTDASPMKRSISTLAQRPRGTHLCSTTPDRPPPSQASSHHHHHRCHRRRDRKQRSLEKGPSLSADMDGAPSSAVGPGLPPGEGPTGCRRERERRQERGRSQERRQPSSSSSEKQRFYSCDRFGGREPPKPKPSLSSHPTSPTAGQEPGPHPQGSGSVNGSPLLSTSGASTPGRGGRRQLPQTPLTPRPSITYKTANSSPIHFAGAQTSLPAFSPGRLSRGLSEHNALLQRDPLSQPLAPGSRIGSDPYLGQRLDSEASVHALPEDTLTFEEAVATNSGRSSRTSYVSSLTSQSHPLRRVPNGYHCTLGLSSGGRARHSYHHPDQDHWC

Structure (SMILES) | inhibition | inhibition [1] [%]
CCc1ccccc1N1CSC2=C(C#N)C(c3cc(OC)c(OC)cc3OC)CC(=O)N2C1 (configuration not stated) | 75.6% (inactive) | 34.5
COc1ccc(-c2csc(NC(=O)CN3C(=O)CCC3=O)n2)c(OC)c1 | 6.5% (inactive) | 
N#CC1=C2SCN(Cc3ccccc3)CN2C(=O)CC1c1ccccc1F (configuration not stated) | 85.9% (inactive) | 29.1
COC(=O)C1=C(C)NC(C)=C(C(=O)OC)C1c1cc2cc(C)ccc2[nH]c1=O | 17.4% (inactive) | 
O=C(Nc1nnc(C2CC2)s1)C1CC(=O)N(c2ccc3c(c2)OCCO3)C1 (configuration not stated) | 12.6% (inactive) | 
CCOC(=O)c1ccc(N2C(=O)CC(C(=O)OC)=C2C)cc1 | 3.2% (inactive) | 
Cc1ccccc1CN(c1ccc(C(=O)NCc2ccccn2)cc1)S(C)(=O)=O | -3.2% (inactive) | 
COc1ccc(Br)cc1C1CC(=O)N2CN(Cc3ccccc3)CSC2=C1C#N (configuration not stated) | 93.2% (active) | 
C=C(C)Cn1c(C2CC(=O)N(Cc3ccccc3)C2)nc2ccccc21 (configuration not stated) | -9.9% (inactive) | 
CC1(C)OC(=O)C(=CNc2ccccc2)C(=O)O1 | -0.4% (inactive) | 
COc1ccc(-c2nn(-c3ccccc3)cc2/C=C(\C#N)C(N)=O)cc1[N+](=O)[O-] | 43.3% (inactive) | 
CCC(C)NC(=S)N(CCc1ccccc1)Cc1cc2cc(OC)c(OC)cc2[nH]c1=O (configuration not stated) | 7.1% (inactive) | 
Cc1ccc2c(c1C)NC(C(=O)O)C1CC=CC21 (configuration not stated) | 42.8% (inactive) | 
CCn1cc(C(=O)O)c(=O)c2cc(F)c(N3CCN(C(=S)NC(=O)c4ccccc4)CC3)cc21 | -5.6% (inactive) | 
COc1cc(CNc2ccc3[nH]c(=O)[nH]c3c2)cc(Br)c1OCC(=O)NC(C)(C)C | -33% (inactive) | 
O=c1[nH]c(C2CCCN(S(=O)(=O)c3ccc(F)cc3)C2)nc2c1nnn2Cc1ccccc1 (configuration not stated) | -1% (inactive) | 
CC(=O)c1ccc2noc(-c3cccc(F)c3)c2c1 | -6.7% (inactive) | 
Oc1c(Br)cc(/C=N/n2c(-c3ccccc3)n[nH]c2=S)c(O)c1Br | -12.3% (inactive) | 
COc1cc(OC)c(NC(=O)c2ccc3c(SCC(=O)O)c4c(nc3c2)CCCC4)cc1Cl | 44.9% (inactive) | 
Cc1ncc(CO)c(/C=N/NC(=S)Nc2ccc(Cl)c(Cl)c2)c1O | 50.4% (inactive) | 30.4
Cc1ccc(/C=C/C(=O)Nc2ccc(O)c3c(=O)cc(-c4ccccc4Cl)oc23)cc1 | 13% (inactive) | 
Cc1cc(Cl)cc(Cl)c1OCC(=O)NCc1ccco1 | -1.4% (inactive) | 
O=C(COc1ccc(Cl)cc1Cl)c1ccc[nH]1 | 21.1% (inactive) | 
COc1cc2c(cc1NC(=O)C(C)OC(=O)c1ccc(S(=O)(=O)Nc3ccccc3Cl)cc1)oc1ccccc12 (configuration not stated) | 56.6% (active) | 
N#Cc1c(N2CCCCC2)nc(N2CCCCC2)c2c1CCN(Cc1ccccc1)C2 | 16.2% (inactive) | 

Structure (SMILES) | inhibition | inhibition [1] [%]
CC(=O)Nc1ccc(S(=O)(=O)N2CCOCC2)cc1 | 11.4% (inactive) | 
COCCCNC(=O)Cn1nnc(-c2ccc(NC(=O)c3ccc(F)cc3)cc2)n1 | 25.2% (inactive) | 
O=C(Nc1ccc2nc(-c3ccco3)c(-c3ccco3)nc2c1)N1CCCCCC1 | 71.2% (active) | 
COc1ccc2[nH]c(=O)c(CN(Cc3nnnn3Cc3ccco3)C3CCCCC3)cc2c1 | 1.1% (inactive) | 
Nc1cc(Cl)ccc1C(=O)OCC(=O)N1CCOCC1 | 7.5% (inactive) | 
CCN(C(=O)COC(=O)c1c(C)nn(-c2ccccc2)c1C)C1CCS(=O)(=O)C1 (configuration not stated) | 6.4% (inactive) | 
O=C1NN(c2cccc(Br)c2)C(=O)/C1=C/c1ccc(-c2cc([N+](=O)[O-])ccc2O)o1 | 61.4% (active) | 
O=C(NN1C(=O)C2CC=C(Cl)CC2C1=O)c1ccncc1 (configuration not stated) | 61.5% (active) | 
CCOC(=O)c1c(NC(=O)COC)sc(C(C)=O)c1C | 6.4% (inactive) | 
CCOC(=O)c1c(-n2cnnn2)sc(C)c1C | -6.3% (inactive) | 
Cc1nc2ccc(NC(=O)N(C(C)C)C(C)C)cc2s1 | 10.4% (inactive) | 
COc1cccc(C(=O)NC2CC3CCCC(C2)N3CC(=O)Nc2ccc(N(C)C)cc2)c1 (configuration not stated) | -12.2% (inactive) | 
CCc1nn2c(=O)cc(COc3ccc(/C=C4\C(=N)N5N=C(CC(C)C)SC5=NC4=O)cc3)nc2s1 | 24.6% (inactive) | 
CC1CN=C(Nc2cccc(S(=O)(=O)N(C)C)c2)S1 (configuration not stated) | -0.9% (inactive) | 
Nc1nonc1-n1nnc(C(=O)N/N=C/c2ccc(F)cc2)c1-c1cccs1 | 4.3% (inactive) | 
Cc1ccc(NC(=O)c2cc(-c3ccc(C)c(C)c3O)n[nH]2)cc1C | 12.1% (inactive) | 
O=C1CC(c2ccco2)Cc2nc(Nc3ccc(F)cc3)ncc21 (configuration not stated) | 6.4% (inactive) | 
Cc1nn(CC(=O)NCC2CCCO2)c(C)c1[N+](=O)[O-] (configuration not stated) | 5.2% (inactive) | 
CCOC(=O)C1(Cc2ccccc2C)CCCN(C(=O)c2ccoc2)C1 (configuration not stated) | 14.3% (inactive) | 
CCC1(C)Cc2nc3sc(C(=O)O)c(N)c3cc2CO1 (configuration not stated) | 23.8% (inactive) | 
Cc1ccc(N2C(=O)C3C4C=CC(CNC(=S)N5CCN(c6ccccc6)CC5)(O4)C3C2=O)cc1 (configuration not stated) | 45.6% (inactive) | 
OCc1ccccc1N=c1ssnc1Cl | 9.9% (inactive) | 
COc1cc(/C=C2\SC(=Nc3ccccc3)N(CCc3c[nH]c4ccccc34)C2=O)ccc1OC(C)C(=O)O (configuration not stated) | 6.2% (inactive) | 
CCn1ncc(C2=NOC(C(=O)N3CCC(C(N)=O)CC3)C2)c1C (configuration not stated) | 2.8% (inactive) | 
CN(N)c1nc(-c2ccccc2)cc(-c2ccccc2)n1 | -4.2% (inactive) | 

Structure (SMILES) | inhibition | inhibition [1] [%]
COC(=O)C1C(=O)NC(SC)=C(C#N)C1c1ccccc1 (configuration not stated) | -20.5% (inactive) | 
NNC(=O)c1oc2nc(-c3ccco3)cc(-c3ccco3)c2c1N | 59.1% (active) | 
CC(C)(C)c1ccc(OCc2ccc(C(=O)N/N=C/c3ccc(O)c(O)c3)cc2)cc1 | 57.4% (active) | 
CS(=O)(=O)C1=NSC2=NC(=O)/C(=C\c3cccn3-c3ccccc3Cl)C(=N)N21 | 68.7% (active) | 
Cn1cnnc1SCC(=O)Nc1sccc1C#N | 2.2% (inactive) | 
Fc1ccc(Nc2nnc(C(F)(F)F)s2)cc1Cl | 10.6% (inactive) | 
O=C(O)C1Nc2c(Cl)cc(Cl)cc2C2C=CCC12 (configuration not stated) | 51.5% (active) | 
CC1(C)Cc2nc3sc(C(=O)O)c(N)c3cc2CS1 | 54.6% (active) | 
Cc1ccc(CNC(=O)c2ccc(S(=O)(=O)Nc3c(C)n(C)n(-c4ccccc4)c3=O)cc2)cc1 | 0.9% (inactive) | 
Cc1cc(C)nc(Nc2ncc(O)n2-c2ccc(C)c(Cl)c2)n1 | 6% (inactive) | 
CCOC(=O)c1sc(NC(=O)CCCCCN2C(=O)c3cccc4cccc(c34)C2=O)nc1C | 52.5% (active) | 
COc1ccc(OC)c(C(=O)NC(CC(N)=O)c2ccc(NCC3CC3)c([N+](=O)[O-])c2)c1 (configuration not stated) | -4.2% (inactive) | 
O=Cc1cccn1-c1cccnc1 | 8.9% (inactive) | 
CN1CCN(c2c(F)cc3c(=O)c(C(=O)O)cn4c3c2SCC4)CC1 | 53.3% (active) | 
COc1ccc(C(=O)Nc2ccc(Cl)cc2C(=O)NCCO)cc1 | -1.8% (inactive) | 
Cc1ccn2c(Nc3ccccc3)c(-c3ccccn3)nc2c1 | 21.1% (inactive) | 
C=CC#CC1(O)CC(C)[N+](C)(C)CC1C (configuration not stated) | 17.6% (inactive) | 
Cc1ccc(N=C2NC(=O)/C(=C\c3ccco3)S2)cc1 | 58.4% (inactive) | 6.9
Clc1ccc(N=c2ssnc2Cl)nc1 | 38.2% (inactive) | 
O=C(Cc1n[nH]c(=O)c2ccccc12)NC(c1ccccc1)c1ccccc1 | 1.8% (inactive) | 
CCC1Oc2ccc(C)cc2N(CC(=O)N(Cc2cccnc2)Cc2ccc(C)o2)C1=O (configuration not stated) | 52.5% (active) | 
COc1ccccc1N1CSC2=C(C#N)C(c3ccc(SC)cc3)CC(=O)N2C1 (configuration not stated) | 81.5% (active) | 
COc1ccccc1NC(=O)Cc1cccs1 | -5.5% (inactive) | 
O=C(COc1ccccc1Cl)c1ccc[nH]1 | 53.6% (active) | 
C=CCn1c(=NC(=O)c2cc(Cl)sc2Cl)sc2cc(S(N)(=O)=O)ccc21 | 27.4% (inactive) | 

Structure (SMILES) | inhibition | inhibition [1] [%]
COc1cccc(NS(=O)(=O)c2ccc3c(c2)C2C=CCC2C(c2ccc(C(=O)O)cc2)N3)c1 (configuration not stated) | 56.4% (active) | 55
Cc1cccc(N=C2NC(=O)/C(=C/C=C/c3ccco3)S2)c1 | 57.2% (inactive) | 31.3
Clc1ccc(-n2nnnc2SCc2cn3ccccc3n2)cc1 | -7.5% (inactive) | 
Cc1ccc2c(Cl)c(C(=O)NCC(c3ccco3)N3CCCC3)sc2c1 (configuration not stated) | 3% (inactive) | 
O=C1CC(c2ccco2)Cc2nc(Nc3nc(-c4ccccc4)c4ccccc4n3)ncc21 (configuration not stated) | 52.4% (active) | 
O=c1cc(O)c2sc(Nc3ccc(Cl)c(F)c3)nc2[nH]1 | 66.1% (inactive) | 31.6
CC(=O)c1cccc(Nc2nc(-c3ccccc3)cs2)c1 | 0.5% (inactive) | 
FC(F)(F)c1ccccc1NC1=NCCC1 | 0.7% (inactive) | 
O=[N+]([O-])c1ccc(Nc2nc(NCCO)nc(N3CCCC3)n2)cc1 | 5.1% (inactive) | 
CC1=CC(=O)c2ccccc2C1=O | -11.2% (inactive) | 
CNC(=O)c1c(O)c2cccc3c2n(c1=O)CCC3 | 22.2% (inactive) | 
N#C/C(=C/c1ccc(N2CCOCC2)o1)c1ccc(Br)cc1 | 39.6% (inactive) | 
Cc1cccc(COCC(Cc2ccccc2)N2CCN(C(=O)c3cccc(Cl)c3)CCC2=O)c1 (configuration not stated) | 1.7% (inactive) | 
CCOC(=O)c1ccc(N2C(=O)c3n[nH]c(-c4ccco4)c3C2c2ccc([N+](=O)[O-])cc2)cc1 (configuration not stated) | 71.1% (active) | 
Nc1c(C(=O)N/N=C/c2cccnc2)oc2nc(-c3ccco3)cc(-c3ccco3)c12 | 44.8% (inactive) | 
NC(=S)n1[nH]c(-c2ccc([N+](=O)[O-])cc2)c(N=Nc2ccccc2[N+](=O)[O-])c1=O | 69.4% (inactive) | 20.6
Cc1ccc(/C=C/C2=Cc3c(sc(NC(=O)CSc4n[nH]c(N)n4)c3C#N)C(C)(C)C2)o1 | 61.1% (active) | 
Cc1ccc(Nc2c(-c3ccccn3)nc3cc(C)ccn23)cc1 | 50.4% (active) | 
CN(C)CCNc1c(N)c(=O)oc2ccccc12 | -16.1% (inactive) | 
CCOC(=O)C1CCCN(C(=O)c2ccc3nc(-c4ccc(OC)c(OC)c4)c(-c4ccc(OC)c(OC)c4)nc3c2)C1 (configuration not stated) | 10.2% (inactive) | 
CC1=NN(c2ccc(C)cc2)C(=O)/C1=C/c1ccc(-c2cc([N+](=O)[O-])ccc2O)o1 | 44.4% (inactive) | 
CC(C)(C)NC(=O)CSC(=Nc1cccc(F)c1)NC#N | -25.9% (inactive) | 
CC(C)CNC(=O)c1ccccc1Oc1ccccc1 | 3.1% (inactive) | 
Cc1ccc2c(CN3CCN(Cc4ccccc4)CC3)cc(=O)oc2c1C | 6.6% (inactive) | 
